Reference: PubChem BioAssay
Activity calls are given as the source filed them.

Legend:
[1] = binders of probe aFSTL3 on microarray, primary screen, stem cell growth factor project, biochemical, small-molecule microarray, fluorescence 635/667 (AID 1064); conditions: higher = more signal;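 note: measures binding of the biotinylated anti-FSTL3 antibody to printed compounds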
[2] = binders from COS7 lysate, DM2A8 probe, primary screen, torsin A project, cell lysate, small-molecule microarray, fluorescence 635/667 (AID 1065); conditions: higher = more signal, COS7 lysate expressing mutant human TOR1A
[3] = binders of probe aFGF2 on microarray, primary screen, stem cell growth factor project, biochemical, small-molecule microarray, fluorescence 635/667 (AID 1067); conditions: higher = more signal;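 note: measures binding of biotinylated aFGF2 protein to printed compounds on slides; z-score merges feature fluorescence and signal-to-noise across triplicate slides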
[4] = binders of probe aFGF10 on microarray, primary screen, stem cell growth factor project, biochemical, small-molecule microarray, fluorescence 635/667 (AID 1071); conditions: higher = more signal;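 note: score merges 667 nm spot intensity and signal to noise from triplicate slides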
[5] = molecular target: Neurogenic locus notch homolog protein 2 (Homo sapiens) (UniProt Q04721); test: Notch2 binders on small-molecule microarrays, primary screen, biochemical, small-molecule microarray, 635 nm fluorescence, stem cell growth factors (AID 1073); conditions: Notch2 binding, higher = more signal
[6] = molecular target: Pro-neuregulin-1, membrane-bound isoform (Homo sapiens) (UniProt Q02297); test: NRG1 binders on small-molecule microarrays, primary screen, psychiatric disease protein project, biochemical, small-molecule microarray, fluorescence 635/667 (AID 1075); conditions: NRG1 binding, 635 nm fluorescence, higher = more signal;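 note: score combines 667 nm spot fluorescence with signal to noise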
Pro-neuregulin-1, membrane-bound isoform (Homo sapiens), sequence (Q02297 whole entry, looked up, the tested form may be a part, canonical isoform): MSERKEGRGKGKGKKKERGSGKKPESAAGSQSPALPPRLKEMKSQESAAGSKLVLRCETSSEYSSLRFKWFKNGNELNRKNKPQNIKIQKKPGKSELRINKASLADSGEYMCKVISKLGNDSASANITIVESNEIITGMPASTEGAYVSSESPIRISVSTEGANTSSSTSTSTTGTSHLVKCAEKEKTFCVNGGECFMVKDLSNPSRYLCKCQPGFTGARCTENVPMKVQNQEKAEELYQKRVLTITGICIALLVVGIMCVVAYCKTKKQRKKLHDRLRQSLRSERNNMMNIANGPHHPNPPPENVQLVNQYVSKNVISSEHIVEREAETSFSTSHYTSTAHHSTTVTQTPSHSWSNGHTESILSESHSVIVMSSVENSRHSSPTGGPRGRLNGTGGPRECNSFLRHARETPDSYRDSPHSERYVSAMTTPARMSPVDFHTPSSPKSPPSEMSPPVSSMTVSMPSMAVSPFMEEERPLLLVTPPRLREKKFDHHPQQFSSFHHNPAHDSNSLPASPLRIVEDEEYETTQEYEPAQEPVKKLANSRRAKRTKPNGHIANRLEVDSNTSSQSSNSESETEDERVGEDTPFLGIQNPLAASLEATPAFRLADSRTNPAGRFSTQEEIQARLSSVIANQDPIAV

[7] = test system: Neuregulin-1 EGF-like domain; test: binders of neuregulin-1 EGF-like domain, primary screen, biochemical, small-molecule microarray, 635 nm fluorescence (AID 1081); conditions: small-molecule microarray binding, higher = more signal;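 note: binding of the protein to compounds printed on small-molecule microarray slides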
[8] = FRG1 promoter luciferase signal modulators, primary screen, FRG1 inhibition for FSHD, cell-based, C2C12 myotubes, firefly/Renilla luciferase, luminescence (AID 1084); conditions: higher = more signal, called active from +8 up or from −8 down
[9] = binders of probe aFST on microarray, primary screen, stem cell growth factor project, biochemical, small-molecule microarray, fluorescence 635/667 (AID 1086); conditions: higher = more signal;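 note: score merges 667 nm fluorescence with signal-to-noise of each printed compound spot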
[10] = binders of probe aHhip on microarray, primary screen, stem cell growth factor project, biochemical, small-molecule microarray, fluorescence 635/667 (AID 1087); conditions: higher = more signal;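 note: score merges spot fluorescence at 667nm with spot signal to noise ratio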
[11] = test system: PRMT1 (protein arginine N-methyltransferase 1); test: PRMT1 binders on small-molecule microarrays, primary screen, biochemical, small-molecule microarray, 635 nm fluorescence (AID 1088); conditions: small-molecule microarray binding, higher = more signal;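 note: binding of Prmt1 protein to compounds spotted on small-molecule microarray slides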
[12] = yeast growth modulation, basal conditions, primary screen, YJM789 clinical isolate, OD600, 24 h (AID 1089);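 note: growth of clinical yeast isolate S. cerevisiae YJM 789 seeded 1000 cells per well; test concentration not given here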; conditions: S. cerevisiae YJM789 growth, higher = more signal, called active from +8 up or from −8 down
[13] = fission yeast growth modulation, primary screen, strain 972, OD600, 24 h, no modulator (AID 1090);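 note: basal condition with compound alone and no growth modifier present; test concentration not given here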; conditions: S. pombe 972 growth, higher = more signal, called active from +8 up or from −8 down
[14] = S. cerevisiae growth modulation with rapamycin, primary screen, strain BY4716, OD600, 96 h (AID 1091); conditions: higher = more signal, called active from +8 up or from −8 down; note: test concentration not given here
[15] = molecular target: Torsin-1A-interacting protein 2 (Homo sapiens) (UniProt Q8NFQ8); test: LULL1 binders on small-molecule microarray, primary screen, cell lysate, human LULL1 lysate, 635/667 nm fluorescence (AID 1092); conditions: hLULL1 lysate binding, 635 nm fluorescence, higher = more signal;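 note: probe is lysate of COS7 cells overexpressing human LULL1; score merges per-feature 667 nm fluorescence with signal-to-noise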
Torsin-1A-interacting protein 2 (Homo sapiens), sequence (Q8NFQ8 whole entry, looked up): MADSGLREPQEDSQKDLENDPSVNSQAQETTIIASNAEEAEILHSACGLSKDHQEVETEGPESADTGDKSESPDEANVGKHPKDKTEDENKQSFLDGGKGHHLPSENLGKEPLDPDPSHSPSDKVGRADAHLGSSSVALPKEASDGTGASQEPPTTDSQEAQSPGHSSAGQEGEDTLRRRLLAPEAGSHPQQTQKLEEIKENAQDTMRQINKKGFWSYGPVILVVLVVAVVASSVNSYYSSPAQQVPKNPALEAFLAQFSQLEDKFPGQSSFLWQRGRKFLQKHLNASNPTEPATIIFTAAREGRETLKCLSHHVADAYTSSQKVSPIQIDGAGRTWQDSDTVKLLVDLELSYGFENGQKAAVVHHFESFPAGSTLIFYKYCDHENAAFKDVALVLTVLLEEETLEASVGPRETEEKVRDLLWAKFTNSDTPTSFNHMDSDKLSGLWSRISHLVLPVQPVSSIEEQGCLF

[16] = E. coli growth modulation, two-sided OD650, primary screen, E. coli filamentation project, strain DRC41, 24 h (AID 1093); conditions: OD650, 24 h, higher = more signal, called active from +8 up or from −8 down;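 note: MC1000 strain lacking acrAB efflux and sulA so SOS filamentation is blocked; test concentration not given here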
[17] = small-molecule microarray binders of probe aLefty2, primary screen, biochemical, biotinylated probe, 635/667 nm fluorescence (AID 1094); conditions: higher = more signal;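 note: score merges spot fluorescence near 667 nm with spot signal-to-noise ratio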
[18] = test system: Noggin (protein binding on small-molecule microarray); test: Noggin binders on small-molecule microarray, primary screen, biochemical, 635/667 nm fluorescence (AID 1095); conditions: 635 nm fluorescence, higher = more signal;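 note: score merges 667 nm feature fluorescence with signal to noise over triplicate slides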
[19] = molecular target: Neurogenic locus notch homolog protein 3 (Homo sapiens) (UniProt Q9UM47); test: NOTCH3 binders on small-molecule microarray, primary screen, biochemical, 635/667 nm fluorescence (AID 1096); conditions: NOTCH3 binding, 635 nm fluorescence, higher = more signal
Neurogenic locus notch homolog protein 3 (Homo sapiens), sequence (Q9UM47 whole entry, looked up): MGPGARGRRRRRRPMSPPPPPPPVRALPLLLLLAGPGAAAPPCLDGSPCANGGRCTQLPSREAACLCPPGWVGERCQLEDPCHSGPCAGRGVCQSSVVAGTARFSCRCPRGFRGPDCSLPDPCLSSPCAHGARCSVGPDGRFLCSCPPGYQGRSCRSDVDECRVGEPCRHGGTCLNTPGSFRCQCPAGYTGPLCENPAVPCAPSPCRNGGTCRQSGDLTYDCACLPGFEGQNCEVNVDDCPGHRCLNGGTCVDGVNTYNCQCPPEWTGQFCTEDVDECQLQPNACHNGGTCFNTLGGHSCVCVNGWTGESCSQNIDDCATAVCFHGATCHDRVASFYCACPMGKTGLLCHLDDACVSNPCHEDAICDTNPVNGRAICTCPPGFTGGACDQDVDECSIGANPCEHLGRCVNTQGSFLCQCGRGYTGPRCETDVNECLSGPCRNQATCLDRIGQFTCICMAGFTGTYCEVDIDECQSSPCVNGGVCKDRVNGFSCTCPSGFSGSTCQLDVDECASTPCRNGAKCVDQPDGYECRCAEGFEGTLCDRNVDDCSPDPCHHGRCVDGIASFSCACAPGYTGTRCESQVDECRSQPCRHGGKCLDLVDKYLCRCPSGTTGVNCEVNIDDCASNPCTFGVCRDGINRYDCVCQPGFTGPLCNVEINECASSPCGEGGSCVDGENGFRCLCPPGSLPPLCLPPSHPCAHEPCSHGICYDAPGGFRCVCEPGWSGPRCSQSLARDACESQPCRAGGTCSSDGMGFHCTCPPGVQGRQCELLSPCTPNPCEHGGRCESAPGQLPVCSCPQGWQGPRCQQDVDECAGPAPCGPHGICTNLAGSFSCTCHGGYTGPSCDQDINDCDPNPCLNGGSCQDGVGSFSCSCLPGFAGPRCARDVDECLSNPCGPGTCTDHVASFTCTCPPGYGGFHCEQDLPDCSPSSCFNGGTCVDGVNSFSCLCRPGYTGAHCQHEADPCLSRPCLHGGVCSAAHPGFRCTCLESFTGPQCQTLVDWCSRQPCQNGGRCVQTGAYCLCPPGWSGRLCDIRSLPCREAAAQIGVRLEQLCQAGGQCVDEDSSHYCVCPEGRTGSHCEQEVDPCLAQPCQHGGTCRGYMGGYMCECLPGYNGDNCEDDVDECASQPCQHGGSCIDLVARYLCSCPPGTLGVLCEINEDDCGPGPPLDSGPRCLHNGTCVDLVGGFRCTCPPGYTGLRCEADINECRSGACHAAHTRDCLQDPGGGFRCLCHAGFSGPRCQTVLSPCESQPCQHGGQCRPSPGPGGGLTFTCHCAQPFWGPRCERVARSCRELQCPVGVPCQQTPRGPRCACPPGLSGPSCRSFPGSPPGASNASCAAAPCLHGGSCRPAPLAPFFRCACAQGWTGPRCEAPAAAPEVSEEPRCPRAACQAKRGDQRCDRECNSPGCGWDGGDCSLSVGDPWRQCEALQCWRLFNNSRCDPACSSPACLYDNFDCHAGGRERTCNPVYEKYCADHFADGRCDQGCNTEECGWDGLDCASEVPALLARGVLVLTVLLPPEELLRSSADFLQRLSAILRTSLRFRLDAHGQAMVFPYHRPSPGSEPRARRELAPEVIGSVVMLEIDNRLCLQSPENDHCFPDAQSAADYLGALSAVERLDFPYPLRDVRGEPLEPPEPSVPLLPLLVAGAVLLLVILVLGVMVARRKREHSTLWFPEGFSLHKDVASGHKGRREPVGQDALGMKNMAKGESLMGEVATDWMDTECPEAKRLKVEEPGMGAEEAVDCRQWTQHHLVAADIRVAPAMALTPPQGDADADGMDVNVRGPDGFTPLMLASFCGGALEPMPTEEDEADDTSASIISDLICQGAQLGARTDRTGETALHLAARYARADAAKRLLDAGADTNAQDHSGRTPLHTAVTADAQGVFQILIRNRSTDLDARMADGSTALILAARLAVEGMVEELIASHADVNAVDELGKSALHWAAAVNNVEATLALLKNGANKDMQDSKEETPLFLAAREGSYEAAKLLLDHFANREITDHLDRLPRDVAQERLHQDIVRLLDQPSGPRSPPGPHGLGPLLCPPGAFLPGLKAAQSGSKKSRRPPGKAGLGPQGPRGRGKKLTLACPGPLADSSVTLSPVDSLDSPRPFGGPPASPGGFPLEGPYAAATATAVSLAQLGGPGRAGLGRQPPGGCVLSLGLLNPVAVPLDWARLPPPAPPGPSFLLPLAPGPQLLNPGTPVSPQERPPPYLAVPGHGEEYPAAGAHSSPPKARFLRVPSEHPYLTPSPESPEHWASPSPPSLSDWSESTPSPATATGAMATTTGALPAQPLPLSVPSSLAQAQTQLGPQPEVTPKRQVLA

[20] = small-molecule microarray binders of probe aEGFR, primary screen, biochemical, biotinylated probe, 635/667 nm fluorescence (AID 1097); conditions: higher = more signal;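 note: probe is a biotinylated anti-EGFR antibody binding compounds printed on slides; score combines fluorescence near 667 nm and signal to noise of each spot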

Row | SMILES | composite z-score [1] | composite z-score [2] | composite z-score [3] | composite z-score [4] | composite z-score [5] | composite z-score [6] | composite z-score [7] | z-score [8] | composite z-score [9] | composite z-score [10] | composite z-score [11] | z-score [12] | z-score [13] | z-score [14] | composite z-score [15] | z-score [16] | composite z-score [17] | composite z-score [18] | composite z-score [19] | composite z-score [20]
1 | Cn1c(=O)n2n(c1=O)[C@H]1[C@H](O)[C@@H]3O[C@@H]3C(=NOCc3ccccc3)[C@H]1CC2 | -0.266 | 0.125 | -0.085 | -0.0229 | 0.0633 | -0.257 | 0.0977 | -0.928 (inactive) | -0.0977 | -0.0088 | 0.241 | 0.409 (inactive) | -0.41 (inactive) | -0.115 (inactive) | 2.31 | 0.703 (inactive) | -0.185 | -0.173 | 0.525 | -0.118
2 | CO[C@H]1COC(=O)CC=C[C@@H](C)[C@H](OC)COC(=O)[C@@H]2CCCN2C(=O)CC=C[C@@H]1C | -0.479 | 2.11 | -0.17 | -0.0728 | -0.162 | -0.591 | 0.87 | -0.273 (inactive) | 0.374 | -0.169 | 1.12 | 0.221 (inactive) | -0.0931 (inactive) | -0.202 (inactive) | -0.328 | 0.619 (inactive) | -0.229 | 1.41 | 0.716 | 0.0115
3 | COC(=O)[C@H]1[C@@H](O)[C@@]2(O)c3ccccc3O[C@@]2(c2ccccc2)[C@@H]1c1ccccc1 | 1.08 | 0.177 | -0.114 | 0.269 | 0.254 | -0.68 | 0.768 | -0.886 (inactive) | 0.0643 | -0.301 | -0.701 | 0.0966 (inactive) | 0.226 (inactive) | 0.705 (inactive) | 0.124 | 0.685 (inactive) | -0.0324 | -0.169 | -0.104 | -0.123
4 | COc1cccc([C@H]2Oc3ccc(OC)cc3C(=NOC(C)CN3CCCCc4nc(C)c(C)cc43)[C@@H]2O)c1 (stereo not given in full) | 0.161 | -0.0173 | -0.0005 | 0.561 | 0.0879 | 0.996 | 0.632 | -2.06 (inactive) | -0.0285 | 0.0854 | 1.03 | -0.915 (inactive) | -1.19 (inactive) | -1.48 (inactive) | 1.45 | 1.25 (inactive) | 0.0344 | 0.0286 | 0.32 | 0.044
5 | CC(CCN1CCCCc2nc(C)c(C)cc21)=NOC[C@@H](O)COCc1ccco1 | -0.471 | 2.6 | -0.242 | 0.0106 | 0.296 | -1.03 | 0.298 | -0.0255 (inactive) | 0.193 | 0.259 | 1.3 | -1.35 (inactive) | 0.527 (inactive) | -0.119 (inactive) | -0.58 | 0.742 (inactive) | -0.0042 | 1.21 | 0.876 | 0.592
6 | CON=C[C@@H](C)[C@H](OCc1ccccc1)C(C)C | 0.797 | 0.0789 | -0.138 | -0.0499 | -0.12 | -0.575 | -0.502 | 0.538 (inactive) | -0.0062 | 0.0373 | -1.25 | 0.0195 (inactive) | -0.596 (inactive) | 0.772 (inactive) | -0.618 | -0.718 (inactive) | -0.149 | 0.314 | -0.154 | -0.158
7 | CC(=O)OC[C@H]1O[C@@H](ON=C(C)CCN2CCCc3nc(C)c(C)cc32)[C@H](OC(C)=O)[C@@H](OC(C)=O)[C@@H]1OC(C)=O | -0.63 | 0.165 | -0.127 | 0.76 | 1.41 | 0.394 | 1.07 | 0.935 (inactive) | 0.139 | -0.0618 | 1.55 | 0.215 (inactive) | 0.0313 (inactive) | 0.427 (inactive) | 0.993 | -0.722 (inactive) | -0.136 | 0.952 | 1.11 | 0.0781
8 | CSCC[C@@H]1NC(=O)CC=C[C@@H](C)COC(=O)[C@@H](C)COC1=O | -0.324 | 2.62 | -0.144 | -0.456 | -0.239 | -1.21 | 0.129 | -0.371 (inactive) | -0.485 | -0.391 | 1.21 | 0.506 (inactive) | -0.463 (inactive) | -0.318 (inactive) | 0.0424 | 0.59 (inactive) | -0.103 | 0.882 | -0.142 | -0.197
9 | C=CC[C@@H]1C=C[C@H](ON=C(C)CCN2CCc3nc(-c4ccccc4)c(-c4ccccc4)cc3C2)[C@@H](CO)O1 | -0.374 | 1.11 | -0.2 | 0.34 | 0.65 | 0.464 | 0.942 | 1.23 (inactive) | 0.197 | 0.0393 | 1.55 | -0.67 (inactive) | -4.53 (inactive) | -3.82 (inactive) | 1.53 | 1.42 (inactive) | -0.152 | 0.631 | 0.858 | -0.0332
10 | CO[C@H]1COC(=O)[C@H](C)NC(=O)[C@@H](C)COC(=O)[C@H]2CCCN2C(=O)CC=C[C@H]1C | -0.403 | 1.06 | -0.216 | 0.347 | 0.338 | -0.499 | 0.175 | -0.345 (inactive) | -0.0694 | -0.179 | 1.08 | -0.282 (inactive) | -0.658 (inactive) | -0.571 (inactive) | -0.412 | 0.492 (inactive) | -0.138 | 0.542 | 0.358 | -0.0689
